Laboratory results from PubChem BioAssay (EPA / NIEHS).
Activity calls are given as the source filed them. How the source made its calls: active means hit-call score of the fitted dose curve at least 0.9, where 1 is the maximum; inactive means score below 0.9.

Legend:
[1] = ATG_GLI_CIS: Attagene CIS-FACTORIAL HepG2 Assay for human Zinc Finger Protein GLI1 (AID 2282945); conditions: HepG2, Attagene cis-factorial reporter mRNA, GLI element; actives raise or lower the signal
Procedure, shortened: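 HepG2 cells transiently transfected with cis-promoter multiplexed reporter units report endogenous transcription factor activity. After 24 h chemical exposure, reporter mRNA was quantified by RT-PCR, 6-FAM labelling, HpaI digestion and capillary electrophoresis, with bidirectional fitting against DMSO.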

[2] = target: Bile acid receptor (Homo sapiens) (UniProt Q96RI1); assay: ATG_IR1_CIS: Attagene CIS-FACTORIAL HepG2 Assay for human Nuclear Receptor Subfamily 1 Group H Member 4 (NR1H4), IR1 submotif (AID 2282946); conditions: IR1 reporter transcription, actives raise or lower the signal
Procedure, shortened: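 Readout: reporter transcript levels by RT-PCR with fluorescent capillary electrophoresis, from HepG2 cells transiently transfected with multiplexed cis-regulated reporters and dosed 24 h. Gain- or loss-of-signal fitted versus DMSO negative control.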

[3] = ATG_GRE_CIS: Attagene CIS-FACTORIAL HepG2 Assay for human Glucocorticoid Response Elements (GRE) (AID 2282947); conditions: HepG2 GRE cis-reporter, Attagene multiplex mRNA; actives raise or lower the signal
Procedure, shortened: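 Cells (HepG2) bearing transfected cis-promoter reporter transcription units were treated with chemical for 24 hours. Reporter mRNA was measured via RT-PCR with capillary electrophoresis, and activity was fitted in both directions relative to DMSO.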

[4] = ATG_ISRE_CIS: Attagene CIS-FACTORIAL HepG2 Assay for human Interferon Regulatory Factor 1 (IRF1) binding to an Interferon-Stimulated Response Element (ISRE) (AID 2282948); conditions: HepG2 ISRE cis-reporter (Attagene), mRNA transcription readout; actives raise or lower the signal
Procedure, shortened: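 Uses HepG2 liver cells transfected with cis-regulated reporters and measures mRNA 24 h post-dosing through RT-PCR, primer-extension labelling and capillary electrophoresis, with DMSO as negative control.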

[5] = ATG_M_32_CIS: Attagene CIS-FACTORIAL HepG2 Assay for M32 Transcription Factor (Internal Marker) (AID 2282949); conditions: HepG2 Attagene cis-factorial M32 reporter, mRNA; actives raise or lower the signal;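 further: background control marker of the multiplexed CIS panel rather than a real target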
Procedure, shortened: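 HepG2 human liver cells transiently transfected with cis-promoter-driven multiple reporter transcription units, dosed 24 h. Reporter mRNA quantified by RT-PCR, FAM-labelled primer extension, HpaI digest and capillary electrophoresis; bidirectional fit versus DMSO baseline.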

[6] = target: Hepatocyte nuclear factor 6 (Homo sapiens) (UniProt Q9UBC0); assay: ATG_HNF6_CIS: Attagene CIS-FACTORIAL HepG2 Assay for human Hepatocyte Nuclear Factor 6 (HNF6) (AID 2282952); conditions: HepG2 Attagene cis-factorial HNF6 reporter transcription; actives raise or lower the signal
Procedure, shortened: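 First, HepG2 cells were transfected with the multiplexed cis reporter library and dosed with chemical for 24 h. Next, RNA was reverse-transcribed, PCR-amplified and fluorescently labelled. Finally, HpaI-digested fragments were read by capillary electrophoresis.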

[7] = target: Heat shock factor protein 1 (Homo sapiens) (UniProt Q00613); assay: ATG_HSE_CIS: Attagene CIS-FACTORIAL HepG2 Assay for human Heat Shock Transcription Factor 1 (HSE) (AID 2282953); conditions: HepG2 HSE cis-reporter, Attagene RNA transcription; actives raise or lower the signal
Procedure, shortened: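 After a 24 h incubation with test chemical, transfected HepG2 cells were harvested for RNA; reporter transcripts were measured by RT-PCR and capillary electrophoresis. Values reflect gain or loss of signal relative to DMSO.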

[8] = ATG_MRE_CIS: Attagene CIS-FACTORIAL HepG2 Assay for human Metal Responsive Element (MRE) (AID 2282954); conditions: HepG2 MRE cis-reporter transcription, Attagene multiplex; actives raise or lower the signal
Procedure, shortened: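 Cells were transfected with cis-promoter reporter transcription units, then dosed for 24 h. RNA was reverse-transcribed, amplified, fluorescently labelled and resolved by capillary electrophoresis, and activity was fitted in both directions relative to DMSO.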

[9] = ATG_PBREM_CIS: Attagene CIS-FACTORIAL HepG2 Assay for human Phenobarbital-responsive Enhancer Module (PBREM) (AID 2282955); conditions: HepG2 PBREM cis-reporter, Attagene multiplexed transcription; actives raise or lower the signal
Procedure, shortened: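 Measures endogenous factor action on a phenobarbital-responsive enhancer module. HepG2 transiently carrying cis reporters, 24 h treatment, mRNA read-out by RT-PCR plus capillary electrophoresis.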

[10] = target: Paired box protein Pax-6 (Homo sapiens) (UniProt P26367); assay: ATG_Pax6_CIS: Attagene CIS-FACTORIAL HepG2 Assay for human Paired Box 6 (PAX6) (AID 2282956); conditions: HepG2 CIS-FACTORIAL PAX6 reporter transcription, RNA readout; actives raise or lower the signal
Procedure, shortened: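 DMSO-referenced bidirectional fits of reporter mRNA fluorescence; HepG2 with transient cis-promoter MRTUs, 24 h post-dose, RT-PCR plus capillary electrophoresis detection.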

[11] = ATG_PXRE_CIS: Attagene CIS-FACTORIAL HepG2 Assay for human Pregnane X Receptor Element (PXRE) (AID 2282957); conditions: HepG2 Attagene CIS-FACTORIAL PXRE reporter, mRNA; actives raise or lower the signal
Procedure, shortened: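 After a 24 h chemical incubation, total RNA from transfected HepG2 cells was reverse-transcribed and reporter cDNA amplified, FAM-labeled, HpaI-digested and sized by capillary electrophoresis. DMSO served as baseline for bidirectional curve fitting.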

[12] = ATG_PPRE_CIS: Attagene CIS-FACTORIAL HepG2 Assay for human Peroxisome Proliferator-activated Response Element (PPRE) (AID 2282958); conditions: HepG2 PPRE cis-element reporter, Attagene transcription factor profiling; actives raise or lower the signal
Procedure, shortened: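 PPRE activity in HepG2: transient cis-reporter transfection, 24 h compound incubation, reporter mRNA by RT-PCR and CE fluorescence; gain/loss fitted against DMSO.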

[13] = ATG_RORE_CIS: Attagene CIS-FACTORIAL HepG2 Assay for human RAR-related Orphan Receptor Element (RORE) (AID 2282959); conditions: HepG2 Attagene cis-factorial RORE reporter, mRNA; actives raise or lower the signal
Procedure, shortened: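 A 24-hour exposure of transfected HepG2 hepatoma cells precedes RNA isolation and reporter RT-PCR. Labeled products are digested with HpaI and resolved by capillary electrophoresis, with gain or loss of signal scored relative to DMSO.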

[14] = ATG_Sox_CIS: Attagene CIS-FACTORIAL HepG2 Assay for human SRY-box transcription factor (SOX) (AID 2282960); conditions: HepG2 Attagene cis-factorial SOX reporter, mRNA; actives raise or lower the signal
Procedure, shortened: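 HepG2, cis reporter units, 24 h exposure. Reporter mRNA: RT-PCR → FAM labelling → HpaI → CE fluorescence. Bidirectional fit vs DMSO.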

[15] = target: Transcription factor Sp1 (Homo sapiens) (UniProt P08047); assay: ATG_Sp1_CIS: Attagene CIS-FACTORIAL HepG2 Assay for human Specificity Protein 1 (Sp1) (AID 2282961); conditions: HepG2 Sp1 cis-reporter transcription, actives raise or lower the signal
Procedure, shortened: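 Liver-derived HepG2 cells, cis-element reporter library, 24 h treatment; RNA isolated, cDNA amplified with reporter-specific primers, FAM-labeled fragments sized on capillary analyzer. DMSO baseline, bidirectional curve fit.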

[16] = ATG_SREBP_CIS: Attagene CIS-FACTORIAL HepG2 Assay for human Sterol Regulatory Element Binding (SREBP) (AID 2282962); conditions: HepG2 Attagene cis-factorial SREBP reporter, mRNA; actives raise or lower the signal
Procedure, shortened: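 In this cis-format assay, HepG2 liver cells express reporters controlled by promoter elements responsive to native transcription factors. Exposure lasts 24 h; reporter mRNA fluorescence from capillary electrophoresis gives the signal, fitted bidirectionally against DMSO.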

[17] = target: Signal transducer and activator of transcription 3 (Homo sapiens) (UniProt P40763); assay: ATG_STAT3_CIS: Attagene CIS-FACTORIAL HepG2 Assay for human Signal Transducer and Activator of Transcription 3 (STAT3) (AID 2282963); conditions: HepG2, Attagene cis-factorial STAT3 reporter transcription; actives raise or lower the signal
Procedure, shortened: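 HepG2, MRTU-transfected, 24 h dosing. RNA → RT → PCR → FAM label → HpaI → CE. Bidirectional fit vs DMSO.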

[18] = ATG_TA_CIS: Attagene CIS-FACTORIAL HepG2 Assay for human TA Basal Promoter (AID 2282964); conditions: HepG2 Attagene CIS-factorial TA basal promoter reporter; actives raise or lower the signal
Procedure, shortened: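 Multiplexed mRNA reporter assay, HepG2, 24 h. Reporter cDNA amplified, 6-FAM primer-extended, HpaI-cut, CE-sized; DMSO = negative control and baseline.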

[19] = target: Hypoxia-inducible factor 1-alpha (Homo sapiens) (UniProt Q16665); assay: ATG_HIF1a_CIS: Attagene CIS-FACTORIAL HepG2 Assay for human Hypoxia Inducible Factor 1 (HIF1A) (AID 2282951); conditions: HepG2 Attagene cis-factorial HIF1a reporter transcription; actives raise or lower the signal
Procedure, shortened: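 After 24 h chemical exposure of reporter-transfected HepG2 cells, reporter cDNA was PCR-amplified, labelled by 6-FAM primer extension (2 min 95 C, 20 s 68 C, 10 min 72 C), HpaI-cut (2 h, 37 C) and analysed by CE.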

[20] = ATG_M_06_CIS: Attagene CIS-FACTORIAL HepG2 Assay for M06 Transcription Factor (Internal Marker) (AID 2282950); conditions: HepG2 Attagene CIS-FACTORIAL M06 internal marker reporter; actives raise or lower the signal
Procedure, shortened: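 Fluorescence-labelled RT-PCR products from cis-promoter reporter units, cut with HpaI and resolved by capillary electrophoresis, give the signal. Cells are human HepG2, dosed for 24 h. Serves as background control, fitted relative to DMSO.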

Measured: AC50

Heat shock factor protein 1 (Homo sapiens), sequence (Q00613 whole entry, looked up): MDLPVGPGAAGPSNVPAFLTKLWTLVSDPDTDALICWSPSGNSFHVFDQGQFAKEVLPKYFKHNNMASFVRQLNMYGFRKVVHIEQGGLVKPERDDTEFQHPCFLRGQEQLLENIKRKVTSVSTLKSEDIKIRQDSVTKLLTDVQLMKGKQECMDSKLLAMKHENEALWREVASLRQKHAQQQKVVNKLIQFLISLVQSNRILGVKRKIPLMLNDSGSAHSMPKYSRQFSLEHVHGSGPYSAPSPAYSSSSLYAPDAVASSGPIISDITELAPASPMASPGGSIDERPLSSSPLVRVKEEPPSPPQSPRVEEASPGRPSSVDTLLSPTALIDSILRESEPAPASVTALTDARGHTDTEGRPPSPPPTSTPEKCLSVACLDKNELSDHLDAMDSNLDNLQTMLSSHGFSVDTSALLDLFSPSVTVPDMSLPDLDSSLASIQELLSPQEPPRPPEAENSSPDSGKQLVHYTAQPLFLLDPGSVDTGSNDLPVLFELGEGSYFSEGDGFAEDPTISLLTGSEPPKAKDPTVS
Transcription factor Sp1 (Homo sapiens), sequence (P08047 whole entry, looked up, the tested form may be a part): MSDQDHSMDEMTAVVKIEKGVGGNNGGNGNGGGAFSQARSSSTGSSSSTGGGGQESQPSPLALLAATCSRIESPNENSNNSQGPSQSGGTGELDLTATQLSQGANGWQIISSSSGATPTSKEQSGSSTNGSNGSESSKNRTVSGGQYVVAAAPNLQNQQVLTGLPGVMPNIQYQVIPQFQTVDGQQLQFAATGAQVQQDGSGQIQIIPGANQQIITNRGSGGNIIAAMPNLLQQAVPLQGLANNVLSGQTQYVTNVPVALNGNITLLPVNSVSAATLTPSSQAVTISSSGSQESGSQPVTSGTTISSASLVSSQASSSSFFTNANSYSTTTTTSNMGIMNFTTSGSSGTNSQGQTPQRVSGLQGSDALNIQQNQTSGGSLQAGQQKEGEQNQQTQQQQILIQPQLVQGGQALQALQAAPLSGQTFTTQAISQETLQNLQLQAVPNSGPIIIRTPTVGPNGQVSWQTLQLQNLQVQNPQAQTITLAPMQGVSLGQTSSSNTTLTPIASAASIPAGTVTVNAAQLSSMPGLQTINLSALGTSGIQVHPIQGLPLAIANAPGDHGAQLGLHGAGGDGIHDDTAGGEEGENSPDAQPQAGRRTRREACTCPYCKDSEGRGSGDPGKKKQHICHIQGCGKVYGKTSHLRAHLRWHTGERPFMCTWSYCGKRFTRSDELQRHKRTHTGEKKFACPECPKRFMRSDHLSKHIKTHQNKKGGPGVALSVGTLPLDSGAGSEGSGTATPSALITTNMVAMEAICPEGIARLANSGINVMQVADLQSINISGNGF
Signal transducer and activator of transcription 3 (Homo sapiens), sequence (P40763 whole entry, looked up): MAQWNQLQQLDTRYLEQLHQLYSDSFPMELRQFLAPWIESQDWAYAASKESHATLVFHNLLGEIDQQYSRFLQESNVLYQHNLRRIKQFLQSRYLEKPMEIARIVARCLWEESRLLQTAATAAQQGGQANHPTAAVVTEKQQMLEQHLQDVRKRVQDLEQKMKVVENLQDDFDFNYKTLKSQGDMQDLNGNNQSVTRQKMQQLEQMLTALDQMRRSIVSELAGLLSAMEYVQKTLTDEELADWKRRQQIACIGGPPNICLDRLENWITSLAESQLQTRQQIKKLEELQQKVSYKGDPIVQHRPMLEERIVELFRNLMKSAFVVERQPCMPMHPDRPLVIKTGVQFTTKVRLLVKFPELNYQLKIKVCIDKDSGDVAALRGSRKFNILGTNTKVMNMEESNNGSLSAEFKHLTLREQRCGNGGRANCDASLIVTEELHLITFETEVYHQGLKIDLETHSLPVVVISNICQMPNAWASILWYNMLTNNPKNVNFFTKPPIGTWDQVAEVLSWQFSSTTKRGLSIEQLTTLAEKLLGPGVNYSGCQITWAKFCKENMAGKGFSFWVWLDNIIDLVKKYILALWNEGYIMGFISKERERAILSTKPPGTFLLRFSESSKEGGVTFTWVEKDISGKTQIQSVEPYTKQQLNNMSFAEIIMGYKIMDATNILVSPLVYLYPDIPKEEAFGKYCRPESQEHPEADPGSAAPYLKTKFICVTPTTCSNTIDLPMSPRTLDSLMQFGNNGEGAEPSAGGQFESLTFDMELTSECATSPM
Bile acid receptor (Homo sapiens), sequence (Q96RI1 whole entry, looked up): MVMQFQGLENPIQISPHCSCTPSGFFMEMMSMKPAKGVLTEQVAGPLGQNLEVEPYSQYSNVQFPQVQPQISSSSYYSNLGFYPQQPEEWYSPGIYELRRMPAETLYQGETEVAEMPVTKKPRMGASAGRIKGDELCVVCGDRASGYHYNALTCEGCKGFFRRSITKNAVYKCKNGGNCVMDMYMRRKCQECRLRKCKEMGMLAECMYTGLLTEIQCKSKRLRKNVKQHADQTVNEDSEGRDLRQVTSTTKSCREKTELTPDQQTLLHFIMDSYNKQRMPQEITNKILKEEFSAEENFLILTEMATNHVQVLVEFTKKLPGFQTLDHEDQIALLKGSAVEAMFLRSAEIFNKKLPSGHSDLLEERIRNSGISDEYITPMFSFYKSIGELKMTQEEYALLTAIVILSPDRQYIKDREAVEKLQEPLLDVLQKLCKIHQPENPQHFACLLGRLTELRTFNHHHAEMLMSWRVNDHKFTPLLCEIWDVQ
Hepatocyte nuclear factor 6 (Homo sapiens), sequence (Q9UBC0 whole entry, looked up, the tested form may be a part): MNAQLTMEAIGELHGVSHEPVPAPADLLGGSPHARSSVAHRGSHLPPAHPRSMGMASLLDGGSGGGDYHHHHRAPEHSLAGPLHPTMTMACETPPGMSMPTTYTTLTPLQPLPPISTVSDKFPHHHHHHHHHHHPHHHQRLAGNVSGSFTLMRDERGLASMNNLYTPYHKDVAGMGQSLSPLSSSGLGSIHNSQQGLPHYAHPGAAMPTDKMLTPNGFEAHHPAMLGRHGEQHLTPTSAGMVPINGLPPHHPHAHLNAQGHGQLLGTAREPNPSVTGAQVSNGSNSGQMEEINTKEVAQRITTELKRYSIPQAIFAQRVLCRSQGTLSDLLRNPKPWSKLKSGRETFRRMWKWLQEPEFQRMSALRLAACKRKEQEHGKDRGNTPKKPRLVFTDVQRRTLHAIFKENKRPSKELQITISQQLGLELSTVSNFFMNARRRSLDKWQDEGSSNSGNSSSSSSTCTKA
Paired box protein Pax-6 (Homo sapiens), sequence (P26367 whole entry, looked up): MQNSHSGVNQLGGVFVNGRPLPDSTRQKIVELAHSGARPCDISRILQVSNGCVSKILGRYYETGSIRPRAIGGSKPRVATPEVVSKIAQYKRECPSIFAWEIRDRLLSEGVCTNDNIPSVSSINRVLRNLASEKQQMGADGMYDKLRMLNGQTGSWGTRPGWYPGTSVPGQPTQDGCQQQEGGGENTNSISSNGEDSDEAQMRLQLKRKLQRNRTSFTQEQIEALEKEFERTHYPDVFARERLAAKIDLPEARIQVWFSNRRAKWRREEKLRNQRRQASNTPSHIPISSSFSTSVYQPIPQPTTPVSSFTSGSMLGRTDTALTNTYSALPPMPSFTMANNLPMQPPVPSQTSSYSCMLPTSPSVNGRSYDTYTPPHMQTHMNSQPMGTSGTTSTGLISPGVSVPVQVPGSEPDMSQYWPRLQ
Hypoxia-inducible factor 1-alpha (Homo sapiens), sequence (Q16665 whole entry, looked up): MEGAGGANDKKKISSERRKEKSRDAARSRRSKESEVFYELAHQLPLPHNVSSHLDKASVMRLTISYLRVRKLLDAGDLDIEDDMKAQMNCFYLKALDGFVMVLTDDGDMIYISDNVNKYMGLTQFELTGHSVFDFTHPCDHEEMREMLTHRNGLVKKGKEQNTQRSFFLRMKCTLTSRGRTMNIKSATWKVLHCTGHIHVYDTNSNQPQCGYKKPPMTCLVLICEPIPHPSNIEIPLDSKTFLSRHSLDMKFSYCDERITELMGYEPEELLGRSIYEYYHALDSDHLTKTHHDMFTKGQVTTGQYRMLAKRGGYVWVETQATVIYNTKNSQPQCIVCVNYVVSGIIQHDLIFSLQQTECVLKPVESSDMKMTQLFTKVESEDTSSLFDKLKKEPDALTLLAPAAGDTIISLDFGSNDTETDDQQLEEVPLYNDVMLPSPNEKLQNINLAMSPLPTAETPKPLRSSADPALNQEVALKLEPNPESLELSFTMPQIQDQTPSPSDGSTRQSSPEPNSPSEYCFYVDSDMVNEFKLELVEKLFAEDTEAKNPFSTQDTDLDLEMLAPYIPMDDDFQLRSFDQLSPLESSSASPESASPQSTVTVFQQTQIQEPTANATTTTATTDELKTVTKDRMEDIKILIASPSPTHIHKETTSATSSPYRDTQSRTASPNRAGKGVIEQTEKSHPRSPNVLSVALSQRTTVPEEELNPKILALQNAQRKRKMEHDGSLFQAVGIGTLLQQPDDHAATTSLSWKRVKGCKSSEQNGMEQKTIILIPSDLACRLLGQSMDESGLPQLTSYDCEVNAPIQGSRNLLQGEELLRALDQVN

CCOC(C=C(C)CCC=C(C)C)OCC
active: [11] 31.2 µM | [13] 38.3 µM
not listed: [19] | [20]
inactive: all other assays above

CCCC(=O)OCC(COC(=O)CCC)OC(=O)CCC
active: [4] 53 µM | [11] 0.0935 µM
not listed: [9] | [19] | [20]
inactive: all other assays above

OCC(F)(F)C(F)(F)C(F)(F)CO
not listed: [19] | [20]
inactive: all other assays above

CC1CCCCC1
not listed: [9] | [20]
inactive: all other assays above

O=C(O)C(F)(F)C(F)(F)C(F)(F)C(F)(F)C(F)(F)C(F)(F)C(F)F
active: [11] 27.6 µM | [12] 46.1 µM | [16] 63.5 µM
not listed: [7] | [19]
inactive: all other assays above

c1ccc(C[P+](c2ccccc2)(c2ccccc2)c2ccccc2)cc1
active: [4] 31.3 µM | [8] 59.4 µM
not listed: [11] | [20]
inactive: all other assays above

CCCCCCCCn1sc(Cl)c(Cl)c1=O
active: [1] 11.1 µM | [3] 18.6 µM | [5] 15.9 µM | [7] 11.1 µM | [11] 4.27 µM | [16] 14.5 µM | [18] 8.12 µM
not listed: [4] | [19]
inactive: all other assays above
